Source: PubChem BioAssay AID618 (Sanford-Burnham Center for Chemical Genomics, 2007)
In all, about 87,000 compounds went through this assay and about 540 (0.62%) were called active. The sample holds actives, similar compounds and a random draw of the others, so the mix is not that of the screen. No rule for the calls is given here. Measured potencies and affinities stand elsewhere.

Assay: MT1-MMP gene expression reporter suppression – cell-based, luciferase reporter, luminescence (AID 618);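 also: actives suppress MT1-MMP promoter-driven transcription so potencies describe inhibitors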
Details: MT1-MMP promoter luciferase reporter cells

Compound	outcome
CCNS(=O)(=O)c1ccc(NC(=O)Cc2ccc(F)cc2)cc1	inactive
CCn1c(C)nc2cc(-c3nc4n(n3)Cc3ccccc3-4)ccc21	active
Cc1cc(C)n(-c2nc3c(c(=O)[nH]c(=O)n3C)n2CCc2ccccc2)n1	inactive
O=C(Nc1cccc(Cl)c1N1CCCC1)c1ccc(Br)o1	inactive
c1ccc2sc(N3CCOCC3)nc2c1	inactive
COc1cccc(-c2cc(C(F)(F)F)n3nc(N)nc3n2)c1	inactive
Cc1cc(C(=O)Nc2nc3c(s2)CCCC3)no1	inactive
c1ccc(-c2nnc(-c3ccccc3)o2)cc1	inactive
O=C(c1cc(-c2ccc(F)cc2)on1)N1CCCC1	inactive
Cc1nn(Cc2nc(-c3cccs3)no2)c(C)c1Br	inactive
O=C1CC(c2ccc(S(=O)(=O)N3CCCCC3)cc2)CN1 (centres undefined)	inactive
O=C1C(=O)c2ccc(-c3ccccc3)cc2-c2ccccc21	inactive
COCCCN1C(=O)C(=O)/C(=C(/O)c2ccc(OC(C)C)cc2)C1c1ccncc1 (centres undefined)	inactive
CCOc1cc(/C=N/n2cnnc2)cc(Br)c1O	inactive
O=c1/c(=C\c2ccc3c(c2)OCO3)sc2n1CCCN=2	inactive
Cc1ccc(CC2CC(=O)N(c3cc(C)on3)C2=O)cc1 (centres undefined)	inactive
NCCCCCc1nnc(SCc2cccc(Cl)c2)o1	inactive
O=C(Nc1ccc2c(c1)OCO2)C1CCCCN1S(=O)(=O)c1ccccc1 (centres undefined)	inactive
COC(=O)c1ccc(NC(=O)CSc2nncn2C)cc1	inactive
CCCCCn1c(=O)[nH]c2cc(C(=O)O)ccc2c1=O	inactive
Nc1ccc2oc(-c3ccccn3)nc2c1	inactive
CCOc1ccc(OCc2cccc(C(=O)N3CCCC3)c2)cc1	inactive
COc1cccc(-c2nc3ccc(O)cc3c(=O)o2)c1	inactive
O=C1CSC(=NC2CCCCC2)N1	inactive
CCc1ccc(NC(=O)C(=O)NCCN2CCN(C(=O)c3ccco3)CC2)cc1	inactive

Compound	outcome
Clc1ccc(-c2nc(-c3ccccn3)no2)cc1Cl	inactive
Cc1ccc(NC(=O)CC(O)(C(F)(F)F)C(F)(F)F)cc1	inactive
COc1ccc(C(=O)NC(=O)Nc2cc(C)ccn2)cc1	active
COc1ccc(-n2nnnc2S(=O)(=O)Cc2ccc(C(=O)O)cc2)cc1	inactive
O=C(O)c1cc(/C=N\O)ccc1OCc1ccccc1	inactive
O=C(COc1ccc(CO)cc1)Nc1ccc(F)cc1	inactive
CCOC(=O)c1c(C)[nH]c(C(=O)OCC(=O)N2CCc3ccccc32)c1C	inactive
CC(=O)c1ccc(Oc2cc(C)nc(-n3nc(C)cc3C)n2)cc1	active
CC1(C)CC(=O)c2cnn(-c3nc4ccccc4[nH]3)c2C1	inactive
CC1CN/C(=C\C(=O)c2ccc(Cl)cc2)C(=O)N1 (centres undefined)	inactive
COCCn1cc(C(=O)NCCCN2CCC(C)CC2)c2c3ccccc3n(C)c2c1=O	inactive
Cc1cc2c(c(=O)n1Cc1ccccn1)C(C(C)C)C(C#N)=C(N)O2 (centres undefined)	inactive
COc1cccc2c1C(=O)c1c(O)c3c(c(O)c1C2=O)C[C@@](O)(C(=O)CO)C[C@@H]3O[C@H]1C[C@H](N)[C@H](O)[C@H](C)O1	inactive
COc1ccc(S(=O)(=O)n2c(CCN3CCOCC3)nc3ccccc32)cc1	inactive
O=C(NCCc1nc2ccccc2[nH]1)c1ccc(F)cc1	inactive
COc1ccc(Cl)cc1NS(=O)(=O)c1ccc(S(=O)(=O)N2CCCC2)cc1	inactive
Cc1cc(C)nc(NS(=O)(=O)c2ccc(Br)s2)c1	inactive
CCOc1cccc(-c2nc3cc(C)ccc3o2)c1	inactive
Cn1c(SCc2ccon2)nc2ccccc2c1=O	inactive
Cc1cnc(NC(=O)COc2ccccc2)s1	inactive
N#CC1=C(N)Oc2cc(N)ccc2C1c1ccc(F)cc1 (centres undefined)	inactive
COc1cc(C2C(C#N)=C(N)Oc3cc(C)oc(=O)c32)cc2c1OCO2 (centres undefined)	inactive
O=C(/C=C\Nc1cccc(F)c1)c1ccc2c(c1)OCO2	inactive
COc1ccc(S(=O)(=O)NCC(c2cccnc2)N2CCN(C)CC2)cc1C (centres undefined)	inactive
C=CCn1c(SCc2c(C)noc2C)nc2ccccc2c1=O	active

Compound	outcome
CC(=O)Nc1ccc(-c2cn3ccsc3n2)cc1	inactive
Cc1ccc(C)c2[nH]c(=O)c(CCNC(=O)C(C)(C)C)cc12	inactive
COC(=O)c1ccc(Oc2cc(C)nc(SC)n2)cc1	inactive
Cn1c(-c2ccco2)nc2cc3ccccc3cc21	active
Cc1nc(SCc2cccc(Oc3ccccc3)c2)n[nH]1	inactive
Cc1ccc(-c2cc(C(=O)N3CCCC3)no2)cc1	active
COC(=O)CNC(=O)[C@@]1(C)C=C[C@@H](Cc2ccccc2)N1C(C)=O	inactive
O=C(Nc1ccncc1)C1COc2ccccc2O1 (centres undefined)	inactive
Clc1ccc2c(c1)C1OCCC1C(c1ccco1)N2 (centres undefined)	inactive
O=C(O)CCn1c(=S)oc2ccccc21	inactive
Cc1c(C(=O)N2CC(C)OC(C)C2)sc2nc(-c3ccccc3)cn12 (centres undefined)	inactive
CCn1c(C)nc2cc(-c3nnc(-c4c(-c5ccccc5)noc4C)o3)ccc21	inactive
COc1ccccc1NC(=O)NC(=O)N(C(C)C)S(C)(=O)=O	inactive
CCOC(=O)c1c(C)oc2c(F)c(F)c(F)c(F)c2c1=O	active
Cc1cc(NC(=O)c2ccc(Cl)cc2)no1	inactive
COc1ccc(NC(=O)C2C(=O)N(C)C3(C)CC2c2ccccc2O3)cc1 (centres undefined)	inactive
COc1ccc(-c2cc(C(F)(F)F)nc(S(C)(=O)=O)n2)cc1OC	inactive
Cc1csc2nc(CSc3ccc(Cl)cc3)cn12	inactive
COc1ccc(-c2cc3nc(C)c(CCC(=O)NC(C)CCc4ccco4)c(C)n3n2)c(OC)c1 (centres undefined)	inactive
CCN(CC)c1ccc2cc(C(C)=O)c(=O)oc2c1	inactive
Cc1ccc(OCC(=O)Nc2ccc(N3CCOCC3)cc2)cc1	inactive
Cc1ccc(C(=O)NCCCNCCCNC(=O)c2ccc(C)nc2)cn1	inactive
Cc1cc(NCCCn2ccnc2)n2ncc(-c3ccccc3)c2n1	active
CN1/C(=C/C2CC(=O)N(c3cccc4ccccc34)C2=O)C(C)(C)c2ccccc21 (centres undefined)	inactive
